Source: PubChem (National Center for Advancing Translational Sciences (NCATS))
A selection: hits, their analogues and other compounds. The true share with any hit is near 10%.
BAZ2B inh: inhibitors of human BAZ2B bromodomain; Potency, µM (doses to about 114 µM), for inactives: at the top dose activity change, negative = inhibition, actives largely listed as inhibitors; Q9UIF8; AID 504333; actives 4.4% (n = 360,000); AlphaScreen BAZ2B-H3K14Ac peptide displacement; further: on the % scale 0 is the no-effect control and ±100 the full control effect; nearly all actives have a fitted effect of over 60% in size
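Inhibition is scored as reduced AlphaScreen emission. The BAZ2B/b-H3(5-23)K14Ac complex (50 nM each) in PBS pH 7.4, 0.01% Tween-20 meets compound (up to 110 uM) for 30 min at RT before bead addition.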
JMJD2A Tudor: blocks the human JMJD2A Tudor domain; AlphaScreen JMJD2A-Tudor / H3K4me3 peptide binding; Potency, µM (titrated, usually from 114 µM), for the others: at the highest dose activity change, negative = inhibition, usual class: inhibitors; actives 4.4% (n = 390,000); AID 504339; further: on the % scale 0 is the no-effect control and ±100 the full control effect; nearly all actives have a fitted effect of over 50% in size
GLS inhibitor: glutaminase GLS (human) inhibition; GLS enzymatic activity, qHTS titration; O94925; actives 0.21% (n = 410,000); Potency, µM (doses to about 45.5 µM), for the others: at the highest dose activity change, negative = inhibition, usual class: inhibitors; AID 624170; further: on the % scale 0 is the no-effect control and ±100 the full control effect
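hKGA in 45 mM KH2PO4 pH 8.2, 0.02% Tween-20 with pin-transferred compounds; 1 mM L-glutamine (stock) plus glutamate oxidase/HRP/Amplex Red coupling added. Fluorescence read initially and after 30 min at RT.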
G9a block: blocks human histone lysine methyltransferase G9a; Q96KQ7; G9a H3K9 monomethylation, AlphaScreen, 2 h; Potency, µM (series often up to 102 µM), inactives show at the top dose activity, negative = inhibition, usual class: inhibitors; actives 8.8% (n = 350,000); AID 504332; further: on the % scale 0 is the no-effect control and ±100 the full control effect; nearly all actives have a fitted effect of over 75% in size
Target sequence (Q96KQ7 913-1193 limits assumed): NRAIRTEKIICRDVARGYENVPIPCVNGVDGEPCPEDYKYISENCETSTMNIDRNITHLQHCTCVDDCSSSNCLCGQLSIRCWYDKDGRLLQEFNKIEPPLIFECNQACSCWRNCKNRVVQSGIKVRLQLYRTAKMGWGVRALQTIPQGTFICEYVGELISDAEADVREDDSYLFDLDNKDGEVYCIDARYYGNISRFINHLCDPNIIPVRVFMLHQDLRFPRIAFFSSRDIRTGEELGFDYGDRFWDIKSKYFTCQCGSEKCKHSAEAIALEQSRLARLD
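AlphaScreen read-out: biotin-H3K9 peptide (500 nM) methylation by 20 nM enzyme with 20 uM SAM, 2 h at room temperature after 15 min compound preincubation; anti-monomethyl H3K9 antibody plus donor/acceptor beads, 10 min dark.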
HP1b chromo inh: HP1-beta chromodomain-methylated histone interaction inhibition | actives 0.56% (n = 390,000) | AlphaScreen HP1-beta / biotin-H3K9me3 peptide binding | Potency, µM (highest dose often 114 µM), for inactives: at the highest dose activity change, negative = inhibition, usual class: inhibitors; further: nearly all actives have a fitted effect of over 70% in size
Target sequence (P83916 whole entry, looked up): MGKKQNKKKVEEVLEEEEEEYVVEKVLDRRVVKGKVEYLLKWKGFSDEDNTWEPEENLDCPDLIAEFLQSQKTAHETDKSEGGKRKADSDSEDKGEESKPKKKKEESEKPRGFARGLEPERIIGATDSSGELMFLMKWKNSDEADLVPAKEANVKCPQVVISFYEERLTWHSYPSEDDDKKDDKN
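HP1-beta protein (50 nM final) preincubated 30 min at room temperature with biotinylated H3(1-18)K9me3 peptide (50 nM) in PBS pH 7.4, 0.01% Tween-20, then compound added for 30 min. AlphaScreen streptavidin donor/nickel chelate acceptor beads (10 ug/mL final), 30 min dark, luminescence read.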
The depositor's hits bear a star; ? = inconclusive; · = not tested or not shown; ! = a repeat was not active; [ ] = dose if it differs, or a comment. The call rests on the fitted dose curve; in most records, active means well fitted curve in the direction sought with a large enough effect; inconclusive means small, poorly fitted or top-dose-only effect, or another doubt; inactive means no such curve, though single readings can be large; an effect the other way counts as inactive or inconclusive. Potency means the concentration at half of the fitted maximal effect.

SMILES	BAZ2B inh	JMJD2A Tudor	GLS inhibitor	G9a block	HP1b chromo inh
O=C(Nc1cc(S(=O)(=O)Nc2ccc(Cl)cc2)ccc1N1CCCCC1)c1ccc(F)cc1Cl	-32%	-22%	-3%	10µM*	?
CCN(CC)c1ccc(Nc2nc(N3CCOCC3)c3ccccc3n2)cc1	18µM*	18µM*	38%	2.2µM*	-88%
N#CC1=C(N)SC(N)=C(C#N)C1c1cccc(Oc2ccccc2)c1	-17%	?	?	?	3%
CCc1nc2ccc(C(=O)NCc3ccc(N(C)C)cc3)cc2nc1CC	?	-33%	-30%	3.5µM*	2%
O=C(Nc1nnc([C@@H]2C[C@H](O)[C@@H](CO)O2)s1)c1c(F)cccc1F	·	·	-10%	·	·
COC(=O)c1nc(NC(=S)NC(=O)c2cccs2)sc1C	-28%	-25%	-1%	50µM*	-10%
CCOC(=O)c1c(NC(=O)c2cc(-c3cccc(OC)c3)on2)sc2c1CCCC2	-1%	3%	3%	8.9µM*	?
COc1cc([N+](=O)[O-])cc(/C=N/NC(=O)c2ccc(NC(=O)c3ccc(C)cc3)cc2)c1O	12%	0%[57.1 µM]	0%	24%	36%
COc1ccc(NC(=O)c2ccc(-c3ccc([N+](=O)[O-])cc3)o2)cc1OC	?	?	6%	79µM*	-17%
O=C(COc1ccc(Br)cc1F)NC1CC1	·	6%	3%	·	45%
CC(C)(C)c1nnc(NC(=O)c2ccc3c(c2)OCO3)s1	-30%	89µM*	49%	3.5µM*	?
O=C(c1ccccc1-c1ccccc1)N1CCN(c2ccccn2)CC1	2%	-17%	9%	-46%	9%
Cc1ccc(-c2nc3ncccn3c2Nc2ccccc2C)o1	-26%	-14%	9%	?	22%
Cc1cccc(-c2nsc(SCC(=O)Nc3ccc4c(c3)OCO4)n2)c1	1%	-11%	-6%	-77%	16%
Oc1ccc(N2CCN(C(c3ccccn3)c3nnnn3C3CCCC3)CC2)cc1 (centres undefined)	-11%	25µM*	49%	1.8µM*	?
CN(C(=O)CSc1nc2cc(C(=O)O)ccc2c(=O)n1Cc1ccccc1)C1CCS(=O)(=O)C1 (centres undefined)	-5%	-16%	1%	50µM*	19%
CCOC(=O)c1c(C)[nH]c(C)c1C(=O)CN1C(=O)NC2(CCCCCC2)C1=O	9%	-16%	2%	22µM*	20%
Cc1ccc2sc(N(CCCN(C)C)C(=O)c3nc4ccccc4s3)nc2c1C	-26%	-34%	0%	45µM*	?
CCCCC(=Nc1ccc(N)cc1)C1=C(O)C(C(=O)OC)C(C)(C)CC1=O (centres undefined)	56µM*	?	40%	1µM*	-15%
COc1ccc(CNC(=O)Nc2ccc(C)c(C)c2)cc1	-23%	-7%	9%	13%	29%
Cc1nc(N/N=C/c2ccc(O)cc2O)cc(N2CCOCC2)n1	45µM*	79µM*	6%	21%	33%
Cc1ccc(S(=O)(=O)c2nc(Cc3ccccc3)oc2N2CCOCC2)cc1	-3%	?	-4%	2.2µM*	2%[57 µM]
COc1cc(OC)cc(C(=O)NC(=S)Nc2ccc3oc(=O)ccc3c2)c1	-5%	?	-3%	8%	-5%
Cc1ccccc1Nc1c(-c2ccc(N3CCOCC3)cc2)nc2ccc(Cl)cn12	-39%	?	-3%	?	12%
COc1ccc(C2CC(=O)Oc3c(C(CCN4CCN(c5ccccc5)CC4)c4ccc(N(C)C)cc4)c(OC)cc(OC)c32)cc1 (centres undefined)	4.5µM*	5µM*	19%	?	?
SMILES	BAZ2B inh	JMJD2A Tudor	GLS inhibitor	G9a block	HP1b chromo inh
COC(=O)C1=Cc2cc(OC)cc([N+](=O)[O-])c2OC1N1CCOCC1 (centres undefined)	5%	-3%	-3%	·	7%
Cc1ccc(C(=O)OCC(=O)Nc2sc3c(c2C#N)CCCC3)cc1NC(=O)c1ccco1	-30%	-28%	16%	22µM*	-2%
COc1ccc(C(c2sc3nc(C)nn3c2O)N2CCC(C(N)=O)CC2)cc1OC (centres undefined)	8%	-3%	-1%	50µM*	25%
O=C(NN1C(=O)c2ccccc2C1=O)C1C2CCCCC21 (centres undefined)	-29%	-14%	14%	2.8µM*	19%
COc1ccc(NC(=O)c2cc3c(=O)n(C)c4ccccc4c3n2C)cc1OC	1%	-36%	-2%	10%	26%
O=C(/C=C/c1ccc([N+](=O)[O-])cc1)N1CCN(S(=O)(=O)c2cccs2)CC1	2%	-8%	-7%	50µM*	27%
NC(=O)c1ccc(N2CCCCCC2)c([N+](=O)[O-])c1	?	-22%	3%	-43%	16%
CCN(CC)c1ccc2cc(-c3nc4ccccc4[nH]3)c(=O)oc2c1	19%	5%	?	-4%[59 µM]	163%
COc1cc(CN2CCc3ccccc3C2)cc([N+](=O)[O-])c1O	?	22µM*	17%	8.9µM*	?
COc1ccc(N2CCN(CC(O)COc3c(OC)cccc3OC)CC2)cc1 (centres undefined)	79µM*	56µM*!	67%	35µM*	6%
Cn1cc(C(=O)N/N=C/c2ccc([N+](=O)[O-])cc2)c2ccccc21	1%	0%	4%	?	31%
CCN1CCN(CC2CC3C=CC2C3)CC1 (centres undefined)	50µM*	1.3µM*	2%	?	?
CCS(=O)(=O)Nc1cccc(-c2nc3cccnc3s2)c1	3%	-5%	-3%	·	20%
CC(=O)Nc1nc(N)n(-c2ccccc2)n1	?	-34%	-6%	-16%[59 µM]	5%
NC(N)=NS(=O)(=O)c1ccc(NC(=S)NC(=O)c2ccc3c(c2)OCO3)cc1	-27%	-3%	-1%	45µM*	14%
COc1ccccc1Cn1c(=S)[nH]c2cc(C(=O)NCC(OC)OC)ccc2c1=O	2%	7%	10µM*	-13%	49%
COc1ccc(-c2cc(C(=O)N3CCc4ccccc4C3)no2)cc1OC	-25%	-25%	-8%	·	21%
c1ccc2c(CSc3nnc(-c4ccncc4)o3)cccc2c1	4%	-13%	1%	50µM*	-6%
COC(=O)c1cccc(NC(=O)CN2CCN(Cc3ccccc3)CC2)c1	5%	-22%	-3%	?	55%
Cc1cc(C(=O)CSc2nnc(Nc3ccccc3)s2)c(C)n1CC1CCCO1 (centres undefined)	?	-14%	7%	-17%[59 µM]	43%
